# Laboratory results taken from the supplement of paper PMC6555819.
# Experiments:
# Assay in all cases: PBM binding z-score (relative to random genomic background probes); higher = stronger binding; sequences stand for … in GC…GCGATTGACAGCGTAGAATGAAGG
# [1] = system: RARb homodimer (NR concentration 270 nM)
# Procedure, shortened: (§1)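 Custom Agilent 4×180K protein-binding microarrays carried double-stranded probes. Their 34-nt variable regions held direct-repeat seeds, single-nucleotide variants, half-site ablations and random human genomic background sequences. Arrays were incubated 1 h with ligand-free nuclear receptor dimers in PBS pH 7.4, 2% milk, 0.02% Triton X-100, 1 mM DTT, 0.2 mg/mL BSA and 0.4 mg/ml salmon testes DNA. Antibodies against each partner (one per run) detected binding, and scanned fluorescence was regression-normalized. Binding z-scores use random background probes as reference.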
# [2] = system: RARg:RXRa (NR concentration 270 nM, RXRa partner concentration 90 nM)
# Procedure, shortened: as §1
# [3] = system: RARg homodimer (NR concentration 270 nM)
# Procedure, shortened: as §1
# [4] = system: RXRa DBDmut IVT, anti-RXR (DBD mutation: RXRa K156A/R161A, NR concentration 90 nM)
# Procedure, shortened: as §1
# [5] = system: RXRa homodimer (NR concentration 180 nM)
# Procedure, shortened: as §1
# [6] = system: THRa:RXRa (NR concentration 90 nM, RXRa partner concentration 90 nM)
# Procedure, shortened: as §1
# [7] = system: THRa homodimer (NR concentration 90 nM)
# Procedure, shortened: as §1
# [8] = system: VDR homodimer (NR concentration 270 nM)
# Procedure, shortened: as §1
Sequence,PBM binding z-score [1],PBM binding z-score [2],PBM binding z-score [3],PBM binding z-score [4],PBM binding z-score [5],PBM binding z-score [6],PBM binding z-score [7],PBM binding z-score [8]
GCGACTGGGACATCAGCAGGTTACCATAACTTAA,0.428,-0.00527,0.0107,-0.5,0.176,0.674,0.0254,-0.459
CAAACTAAGTCAAGAGGTCAAAGTCCGCTTCCCG,4.49,5.8,4.46,2.11,6.2,3.92,1.7,4.04
ACACCAAGGTGATCGTGAGGTCGTTGATACTAAC,1.69,2.28,0.878,1.13,1.64,3.42,2.39,2.69
ATCCCTAGGTAACAAGTTCAGTGAAAGAGAGGAC,1.94,1.09,1.15,0.955,0.712,1.65,1.17,2.48
ATATGTAGGTTAAGGGACATTCAGGTTGGTTCGC,1.6,1.28,1.27,0.615,1.25,1.14,0.815,1.69
CGAACTAGGTCATTGACAGGACTGTGAATAGTAA,2.4,3.66,4.03,2.31,2.35,2.49,0.524,0.706
ACTTACGGGTCAACGAGGTTATGGCACGCGTATA,3.9,5.75,5.68,2.65,6.57,4.04,1.32,3.94
TCTTGGAGATCAGCAGGTTAAGAAAGCTGGCCAA,-0.0506,-0.0345,-0.56,0.285,0.182,0.0283,-0.695,-0.225
TCATATAGCTAAATGCTAGGTGAAAGTCCGATCT,0.184,0.0741,0.129,0.952,0.435,0.577,-0.00445,-0.29
GCTAGCAGGCCATTTGGGTGACTCAATGACGGGC,-0.273,-0.23,0.0183,-0.541,-0.076,0.189,-0.653,-0.481
CGCACGAGGGCATGAGTTGATAGCAAATGCCGAT,1.2,1.1,1.72,2.41,0.956,1.3,0.0381,1.63
CCTACTGGGCCATTAGGTCATTGATATCAACGTT,2.8,2.38,2.12,0.292,1.04,2.63,2.27,1.01
TCTTGAAGATCAAGCAGGTTAAGAAAGCCTGAGT,-0.113,-0.172,-0.516,0.456,0.318,0.216,-0.679,-0.115
AGCTCTAGGTAAAGATAGTTCAGTGAATGCAAAT,1.34,0.3,0.62,-0.0733,0.094,0.782,0.107,0.592
CCTACTGGGCCATCAGGTCAATGATATCAACGTT,2.67,2.1,2.2,-0.0866,1.31,3.17,2.24,0.718
TGAATGAGGTTATAAGATTAGGGAACGTTGCAAA,0.24,1.43,1.01,0.551,1.87,1.68,0.15,0.323
CGTCCAAGCTCAGAGAGGTCAGTGAATGCCGAGT,3.56,2.72,2.99,0.551,2.36,2.19,0.794,2.2
ATCTCTAGGTAAAGATAGTTCAGTGAATGCAAAT,0.887,0.422,0.748,-0.0413,0.163,0.71,0.0896,0.419
TCATATAGGTAAAGCTGAAAGTCGAACGATATGA,-0.67,0.267,0.377,0.431,0.587,-0.286,-1.16,-0.537
AGTCAAAGTTCATCTAGGTAACGTTAGATATGCT,3.74,5.6,6.39,4.62,4.96,2.94,0.114,5.6
TCGAGCAGGTTAGTCGGGGCATTCAGCCAACATA,0.497,-0.142,-0.25,-0.118,-0.199,1.21,-0.236,0.432
GCTTGTAGATCAAGTTTAAGAAAGACTAAGCTAA,-0.242,-0.195,-0.0872,0.649,-0.236,-0.0932,-0.618,0.27
CCTCGTAGGACAACAGGAGGTCAGAGCTGCCAGA,3.16,3.05,3,0.577,2,2.51,0.709,0.704
CAAACTAGGTCACCGGAAGGTCAAAGTCCGCATG,5.88,8.43,7.82,2.05,6.69,4.6,2.95,3.43
TATGCTAGGTCAACGATGGTCAGCTAATCTGCTA,3.36,4.02,4.8,0.79,2.62,3.24,0.639,-0.267
CGAACGAGAGCATGAGTTGATAGCAAATGCCGAT,-0.657,-0.0472,0.132,0.193,-0.065,-0.724,-1.07,0.244
TTTGCTAGGTCAGTTGGTCAGCTAACGAGCTGCC,2.57,2.76,3.54,0.279,0.82,1.42,0.0567,-0.505
CCTAGCCGGCCAGGGTCACTCAAGCATTTCGCTT,2.68,3.09,2.37,0.0811,3.47,2.91,1.08,1.38
